# This is a sample that favours compounds with a hit; in the whole collection about 3.2% have one here.
# GoLoco inh red: inhibitors of human Gai1-RGS12 GoLoco interaction (red fluorophore) | actives 0.44% (n = 230,000) | Gai1:RGS12 GoLoco peptide FP, rhodamine, 10 min | Potency, µM (titrated, usually from 61.6 µM), inactives show at the top dose activity, negative = inhibition, hits mostly inhibitors; active = well fitted inhibition curve with a large enough effect, not every such curve was filed as active; inactive = no such curve, though single readings can be large or run the other way; also: nearly all actives have a fitted effect of over 30% in size
# Target sequence (P63096 whole entry, looked up): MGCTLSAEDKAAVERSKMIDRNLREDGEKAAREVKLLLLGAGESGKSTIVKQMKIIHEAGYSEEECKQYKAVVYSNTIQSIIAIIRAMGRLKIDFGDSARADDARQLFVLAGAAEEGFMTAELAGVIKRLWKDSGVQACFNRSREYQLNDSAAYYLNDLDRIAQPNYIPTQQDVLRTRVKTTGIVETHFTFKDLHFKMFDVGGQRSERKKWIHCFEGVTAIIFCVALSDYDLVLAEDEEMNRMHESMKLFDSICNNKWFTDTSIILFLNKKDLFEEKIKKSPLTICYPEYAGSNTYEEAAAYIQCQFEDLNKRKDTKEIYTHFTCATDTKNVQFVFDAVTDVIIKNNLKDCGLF
# TexasRed fluor: Texas Red fluorescence interference in TRb-SRC2 counter-screen. Potency, µM (doses to about 106 µM), for the others: at the top dose fluorescence change, negative = quenching. AID 1479. TRb/SRC2 Texas Red total fluorescence interference. actives 0.29% (n = 280,000); active = well fitted curve in either direction with a large enough effect; inconclusive = small, poorly fitted or top-dose-only effect
#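 Human TRb ligand-binding domain at 0.6 uM with 20 nM Texas Red SRC2 peptide in Tris buffer containing 1 uM T3 and 5% DMSO, incubated with compound 5 h at ambient temperature. Total fluorescence (555/632 nm) calculated as parallel + 2 × perpendicular.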
# Tau ThT inhib: tau fibrillization inhibition (ThT binding); recombinant tau K18 P301L, heparin-induced fibrillization, ThT fluorescence; Potency, µM (series often up to 57.4 µM), inactives show at the highest dose activity, negative = inhibition, hits mostly inhibitors; actives 2.1% (n = 270,000); AID 1460; also: nearly all actives have a fitted effect of over 55% in size
# Target sequence (P10636 561-689 P618L limits assumed): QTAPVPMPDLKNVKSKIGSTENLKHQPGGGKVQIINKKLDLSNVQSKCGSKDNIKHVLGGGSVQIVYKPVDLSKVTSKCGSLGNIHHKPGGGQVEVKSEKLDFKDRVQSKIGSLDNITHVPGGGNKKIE
#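 Using a mix of unlabeled (15 uM) and Alexa 594-labeled (0.24 uM) tau K18 P301L, heparin-triggered fibrillization over 6 hr at 37 C was scored by ThT fluorescence.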
# Tau fibril FP: inhibitors of human tau fibril formation | actives 0.39% (n = 280,000) | Potency, µM (series often up to 57.7 µM), without a hit: at the highest dose activity, negative = inhibition, usual class: inhibitors | AID 1468 | K18 P301L tau heparin fibrillization, Alexa594 FP, 6 h; also: nearly all actives have a fitted effect of over 55% in size
#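 Recombinant K18 P301L […], labeled with Alexa 594 at 0.24 uM over 15 uM unlabeled; heparin inducer 20 uM final; 37 C, 6 hr; FP endpoint.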
# Tau fluor counter: counter-screen for tau fibril formation inhibitors. AID 1463. actives 0.93% (n = 280,000). tau K18 P301L Alexa594 fluorescence, heparin fibrillization. Potency, µM (doses to about 57.7 µM), without a hit: at the highest dose activity change, negative = decrease; also: nearly all actives have a fitted effect of over 55% in size
#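 Human tau K18 P301L (15 uM unlabeled, 0.24 uM Alexa 594-labeled) in 100 mM sodium acetate pH 7 with 20 uM heparin, 6 hr at 37 C. ThT 30 uM added, 1 hr ambient; Alexa 594 FP and total fluorescence read at 555/632 nm.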
# TRb-SRC2 inh: TRbeta-SRC2 interaction inhibition. P10828. TRbeta-SRC2 peptide binding, fluorescence polarization; receptor liganded with 1 µM T3. Potency, µM (doses to about 106 µM), for the others: at the highest dose activity change, negative = inhibition, hits mostly inhibitors. actives 0.065% (n = 280,000);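 also: plate controls were bound peptide for no effect and peptide without receptor for full effect; nearly all actives have a fitted effect of over 50% in size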
#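 A fluorescence polarization screen tested compounds at multiple concentrations against complex formation between 0.6 uM TRb ligand-binding domain and 20 nM Texas Red SRC2 peptide, with 1 uM T3 present; readout after 5 hr.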
# An asterisk follows results filed as active; ? = inconclusive; . = not tested or not shown; [ ] = remark or other dose. Unless noted, calls follow the shape of the dose curve; as a rule, active = well fitted curve in the direction sought with a large enough effect; inconclusive = small, poorly fitted or top-dose-only effect, or another doubt; inactive = no such curve, though single readings can be large; an effect the other way counts as inactive or inconclusive. Unless noted, % is scaled to controls: 0 for no effect and ±100 for the full control effect; potency is read from the fitted curve at half-maximal effect.
SMILES,GoLoco inh red,TexasRed fluor,Tau ThT inhib,Tau fibril FP,Tau fluor counter,TRb-SRC2 inh
O=C1Nc2ccccc2/C1=C/C(=O)c1cccs1,2%,0%,18µM*,3%,-26%,13%
Cc1ccc(O)c(N=Cc2ccc(C)s2)c1,-6%,-6%,22µM*,?,?,-6%
O=C1C(c2cc(=O)c3ccccc3[nH]2)=C(O)c2ccccc21,12%,-26%,4.5µM*,10%,-10%,15%
Cc1[nH]c2ccccc2c1/C=N/Nc1ccc([N+](=O)[O-])cc1S(=O)(=O)Nc1ccc(Cl)cc1,105%,-1%,3.2µM*,2%,3.2µM*[quencher],-18%
CC(C)=CCc1c2c(c3occ(-c4ccc(O)cc4)c(=O)c3c1O)C=CC(C)(C)O2,2%,0%,?,22µM*,3.2µM*[quencher],8%
CN1CCc2c(sc3c2C(=O)NC(c2ccc(OC(=O)c4ccccc4)cc2)N3)C1 (stereo unspecified),.,15%,5.6µM*,?,-14%,-12%
COC(=O)N1C2=C(c3ccccc3[C@@H]1CC(=O)Nc1ccc(Br)cc1)[C@@H]1C(=O)N(c3ccccc3)C(=O)[C@@H]1[C@H](C)C2,6%[14.2 µM],-16%[11.2 µM],11%[11.5 µM],-13%[11.6 µM],-15%[11.6 µM],3%[11.2 µM]
Cc1cc(C)c([N+](=O)[O-])cc1-c1ccc(/C=N/c2c(-c3ccco3)nc3ccccn23)o1,46%,10%,5µM*,?,25µM*[quencher],-19%
CCOC(=O)c1cn(CC)c2ccc(S(=O)(=O)N3CC(C)CC(C)C3)cc2c1=O (stereo unspecified),13%,45µM*[fluorescent],?,-12%,-22%,?
Nc1cccc(Oc2c(F)c(F)c(Oc3cccc(N)c3)c(F)c2F)c1,2%,-2%,?,?,6.3µM*[quencher],-1%
Oc1c(C=C2N=c3ccccc3=N2)sc(=S)n1C1CCCCC1,-4%,5%,-10%,-1%,-9%,-3%
O=c1c(N2CCN(c3ccc(F)cc3)CC2)csc2ccc(F)cc12,.,1%,5µM*,?,?,7%
CN(C)c1ccc(C(CNC(=O)c2ccccc2F)c2c[nH]c3ccccc23)cc1 (stereo unspecified),51%,3%,-14%,?,?,1%
O=Cc1ccc(Sc2nnc(-c3ccccc3)o2)c([N+](=O)[O-])c1,-9%,-4%,18µM*,?,16µM*[quencher],-21%
COc1ccccc1NC(=O)c1sc2ncn(Cc3ccc(C)cc3)c(=O)c2c1C,29%,-2%,-5%,-1%,-23%,3%
CCOC(=O)CCN1C(=O)[C@H]2[C@H]3[C@H](O)[C@H](O)C/C(=N/NC(=O)OCc4ccccc4)[C@@H]3CC[C@@H]2C1=O,.,0%[11.2 µM],-9%[11.5 µM],0%[11.6 µM],-10%[11.6 µM],-2%[11.2 µM]
Cc1cc(C)cc(NC(=O)Nc2ccc(N3CCCCC3)cc2)c1,-17%,-2%,?,10%,20µM*[quencher],-5%
CCC(=O)N1CCN(c2ccc(NC(=O)c3ccc([N+](=O)[O-])o3)cc2Cl)CC1,10%,2%,11µM*,3%,?,1%
O=[N+]([O-])c1ccc(S(=O)(=O)Cc2ccccc2)c2nonc12,-15%[14.2 µM],.,.,.,.,.
CN(C)C(=O)CCSC(SCCC(=O)O)c1cccc(/C=C/c2ccc3ccc(Cl)cc3n2)c1 (stereo unspecified),.,-5%,.,.,.,8%
CO[C@H]1COC(=O)[C@@H](C)COC(=O)[C@H](C)NC(=O)C/C=C\[C@H]1C,.,0%[11.2 µM],1%[11.5 µM],0%[11.6 µM],0%[11.6 µM],-9%[11.2 µM]
Cc1ccc(Cl)cc1NC(=O)CSC(N)=O,9%,-1%,32µM*,?,-18%,-2%
CCOC(=O)c1c(-c2ccc(C)cc2)csc1NC(=O)c1cc(=O)c2ccc(C)cc2o1,.,35µM*[quencher],-11%,-3%,-20%,-10%
Cc1ccccc1N=Nc1ccc(N=Nc2c(O)ccc3ccccc23)c(C)c1,-2%,0%,.,.,.,-1%
COc1ccc(NC2=Nc3cccc4cccc2c34)cc1OC,12%,-4%,13µM*,3%,?,-10%
CC1CCC2C(=O)OC(CN=[N+]=[N-])CN2C1c1ccc(Br)cc1 (stereo unspecified),.,-1%[11.2 µM],-12%[11.5 µM],2%[11.6 µM],-16%[11.6 µM],0%[11.2 µM]
